# Measurements reported in ChEMBL document CHEMBL2218924, “A broad activity screen in support of a chemogenomic map for kinase signalling research and drug discovery” (Biochem J, 2013).
# Experiments:
# [1] = molecular target: T1, Ephrin type-B receptor 1 (Homo sapiens) (UniProt P54762); details: at 10 µM
# T1 sequence (whole entry): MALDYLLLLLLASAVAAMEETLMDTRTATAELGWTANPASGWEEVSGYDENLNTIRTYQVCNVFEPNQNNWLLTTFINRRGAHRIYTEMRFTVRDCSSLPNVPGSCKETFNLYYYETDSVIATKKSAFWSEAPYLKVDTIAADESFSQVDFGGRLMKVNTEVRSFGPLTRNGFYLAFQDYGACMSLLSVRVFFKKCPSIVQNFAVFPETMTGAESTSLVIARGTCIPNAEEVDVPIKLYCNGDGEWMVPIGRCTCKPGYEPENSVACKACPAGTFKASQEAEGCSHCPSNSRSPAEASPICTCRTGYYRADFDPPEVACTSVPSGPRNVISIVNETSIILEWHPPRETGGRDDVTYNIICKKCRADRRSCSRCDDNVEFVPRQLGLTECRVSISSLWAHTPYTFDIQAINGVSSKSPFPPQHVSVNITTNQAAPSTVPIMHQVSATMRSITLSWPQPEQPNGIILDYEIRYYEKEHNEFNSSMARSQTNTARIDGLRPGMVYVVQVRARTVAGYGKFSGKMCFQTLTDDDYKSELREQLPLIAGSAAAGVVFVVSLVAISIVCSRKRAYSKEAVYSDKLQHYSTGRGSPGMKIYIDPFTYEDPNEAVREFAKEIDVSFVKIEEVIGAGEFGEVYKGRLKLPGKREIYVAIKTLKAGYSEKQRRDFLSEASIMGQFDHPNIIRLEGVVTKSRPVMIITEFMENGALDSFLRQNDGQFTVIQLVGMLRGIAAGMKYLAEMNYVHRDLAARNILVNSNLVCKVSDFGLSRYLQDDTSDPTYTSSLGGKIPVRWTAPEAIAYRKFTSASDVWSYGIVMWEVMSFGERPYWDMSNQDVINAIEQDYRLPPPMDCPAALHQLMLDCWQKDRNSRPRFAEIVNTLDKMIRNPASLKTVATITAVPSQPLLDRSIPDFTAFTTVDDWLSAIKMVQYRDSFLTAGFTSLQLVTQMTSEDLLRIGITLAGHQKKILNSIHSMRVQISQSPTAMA
# [2] = molecular target: T2, Ephrin type-B receptor 2 (Homo sapiens) (UniProt P29323); details: at 1 µM
# T2 sequence (whole entry): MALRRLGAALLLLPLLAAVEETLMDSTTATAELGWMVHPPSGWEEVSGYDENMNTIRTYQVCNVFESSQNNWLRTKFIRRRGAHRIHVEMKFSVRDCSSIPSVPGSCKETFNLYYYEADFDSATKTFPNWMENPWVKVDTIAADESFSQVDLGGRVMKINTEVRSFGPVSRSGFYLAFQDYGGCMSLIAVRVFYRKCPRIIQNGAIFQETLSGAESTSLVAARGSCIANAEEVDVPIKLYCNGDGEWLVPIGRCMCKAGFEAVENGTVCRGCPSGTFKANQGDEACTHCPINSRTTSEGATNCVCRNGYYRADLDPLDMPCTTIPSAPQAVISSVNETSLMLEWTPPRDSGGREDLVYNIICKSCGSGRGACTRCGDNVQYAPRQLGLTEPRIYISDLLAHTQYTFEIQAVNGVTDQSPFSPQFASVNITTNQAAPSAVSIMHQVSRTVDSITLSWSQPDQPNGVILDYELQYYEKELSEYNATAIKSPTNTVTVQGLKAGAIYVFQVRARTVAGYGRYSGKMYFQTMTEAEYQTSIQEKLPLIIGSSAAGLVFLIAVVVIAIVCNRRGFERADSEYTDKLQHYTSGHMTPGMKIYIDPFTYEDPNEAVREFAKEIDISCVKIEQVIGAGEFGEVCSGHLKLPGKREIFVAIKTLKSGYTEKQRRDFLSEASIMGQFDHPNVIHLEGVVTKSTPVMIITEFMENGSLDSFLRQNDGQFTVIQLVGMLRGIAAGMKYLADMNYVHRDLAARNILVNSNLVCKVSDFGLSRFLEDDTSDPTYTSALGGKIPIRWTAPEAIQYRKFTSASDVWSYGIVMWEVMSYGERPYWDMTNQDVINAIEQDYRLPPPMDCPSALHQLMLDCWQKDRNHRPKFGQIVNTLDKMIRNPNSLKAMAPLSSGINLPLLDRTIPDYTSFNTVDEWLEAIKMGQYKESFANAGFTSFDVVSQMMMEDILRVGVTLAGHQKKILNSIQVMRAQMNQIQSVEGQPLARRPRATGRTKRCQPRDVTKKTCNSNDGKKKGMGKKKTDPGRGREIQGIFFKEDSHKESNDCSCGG
# [3] = molecular target: T2, Ephrin type-B receptor 2 (Homo sapiens); details: at 10 µM
# [4] = molecular target: T3, Ephrin type-B receptor 3 (Homo sapiens) (UniProt P54753); details: at 1 µM
# T3 sequence (whole entry): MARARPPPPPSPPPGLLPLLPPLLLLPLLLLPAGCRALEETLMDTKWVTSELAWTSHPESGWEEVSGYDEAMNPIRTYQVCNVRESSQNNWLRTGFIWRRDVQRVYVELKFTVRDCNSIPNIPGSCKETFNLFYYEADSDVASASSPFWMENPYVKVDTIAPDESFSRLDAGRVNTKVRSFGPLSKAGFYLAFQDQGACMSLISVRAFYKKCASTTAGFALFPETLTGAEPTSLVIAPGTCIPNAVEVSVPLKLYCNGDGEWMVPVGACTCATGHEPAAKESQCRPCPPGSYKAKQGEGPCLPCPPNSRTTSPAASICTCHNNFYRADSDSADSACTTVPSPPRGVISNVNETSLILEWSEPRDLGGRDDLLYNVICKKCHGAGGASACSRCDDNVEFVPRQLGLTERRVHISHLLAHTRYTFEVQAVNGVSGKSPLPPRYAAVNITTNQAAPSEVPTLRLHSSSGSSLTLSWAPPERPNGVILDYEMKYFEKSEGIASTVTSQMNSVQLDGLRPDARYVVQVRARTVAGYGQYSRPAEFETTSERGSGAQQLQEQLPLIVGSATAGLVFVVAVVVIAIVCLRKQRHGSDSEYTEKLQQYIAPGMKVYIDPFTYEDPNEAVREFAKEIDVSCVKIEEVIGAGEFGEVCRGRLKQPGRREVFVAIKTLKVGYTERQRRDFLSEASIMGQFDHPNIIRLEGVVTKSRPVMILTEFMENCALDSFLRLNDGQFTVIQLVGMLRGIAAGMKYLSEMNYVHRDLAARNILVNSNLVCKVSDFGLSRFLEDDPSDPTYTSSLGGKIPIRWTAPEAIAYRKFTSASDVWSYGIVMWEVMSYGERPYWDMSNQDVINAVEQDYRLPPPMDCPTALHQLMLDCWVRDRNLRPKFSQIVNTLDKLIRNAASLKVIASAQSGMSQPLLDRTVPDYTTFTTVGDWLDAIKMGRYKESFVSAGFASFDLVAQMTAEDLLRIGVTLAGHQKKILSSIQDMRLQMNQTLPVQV
# [5] = molecular target: T3, Ephrin type-B receptor 3 (Homo sapiens); details: at 10 µM
# [6] = molecular target: T4, Ephrin type-B receptor 4 (Homo sapiens) (UniProt P54760); details: at 1 µM
# T4 sequence (whole entry): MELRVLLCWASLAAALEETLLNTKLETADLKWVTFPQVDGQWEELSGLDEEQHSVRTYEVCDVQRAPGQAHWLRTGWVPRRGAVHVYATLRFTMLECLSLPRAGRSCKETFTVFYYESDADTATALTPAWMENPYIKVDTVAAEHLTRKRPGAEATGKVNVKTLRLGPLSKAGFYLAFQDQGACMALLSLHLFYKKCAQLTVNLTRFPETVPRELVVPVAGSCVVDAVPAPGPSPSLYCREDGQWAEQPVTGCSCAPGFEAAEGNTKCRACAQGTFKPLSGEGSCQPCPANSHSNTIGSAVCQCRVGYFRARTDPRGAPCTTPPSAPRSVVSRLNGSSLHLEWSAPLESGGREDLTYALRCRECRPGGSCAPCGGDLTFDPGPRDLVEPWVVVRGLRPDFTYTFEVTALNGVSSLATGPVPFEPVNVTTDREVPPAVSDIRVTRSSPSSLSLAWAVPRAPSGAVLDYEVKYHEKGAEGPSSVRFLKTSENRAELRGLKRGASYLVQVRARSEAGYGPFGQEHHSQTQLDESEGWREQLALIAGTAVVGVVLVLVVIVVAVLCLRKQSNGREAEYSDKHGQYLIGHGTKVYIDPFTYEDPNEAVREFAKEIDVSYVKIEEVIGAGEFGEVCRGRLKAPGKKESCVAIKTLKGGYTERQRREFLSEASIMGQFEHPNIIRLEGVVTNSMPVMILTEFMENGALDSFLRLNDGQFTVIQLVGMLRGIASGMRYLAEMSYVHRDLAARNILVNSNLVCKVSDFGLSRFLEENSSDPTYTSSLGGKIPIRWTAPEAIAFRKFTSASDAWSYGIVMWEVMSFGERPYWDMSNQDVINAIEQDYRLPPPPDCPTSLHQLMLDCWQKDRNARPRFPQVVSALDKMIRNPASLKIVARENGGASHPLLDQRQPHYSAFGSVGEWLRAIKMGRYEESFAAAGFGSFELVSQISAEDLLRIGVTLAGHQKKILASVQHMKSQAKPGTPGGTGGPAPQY
# [7] = molecular target: T4, Ephrin type-B receptor 4 (Homo sapiens); details: at 10 µM
# [8] = molecular target: Receptor tyrosine-protein kinase erbB-4 (Homo sapiens) (UniProt Q15303); details: at 1 µM
# Receptor tyrosine-protein kinase erbB-4 (Homo sapiens), sequence (Q15303 whole entry): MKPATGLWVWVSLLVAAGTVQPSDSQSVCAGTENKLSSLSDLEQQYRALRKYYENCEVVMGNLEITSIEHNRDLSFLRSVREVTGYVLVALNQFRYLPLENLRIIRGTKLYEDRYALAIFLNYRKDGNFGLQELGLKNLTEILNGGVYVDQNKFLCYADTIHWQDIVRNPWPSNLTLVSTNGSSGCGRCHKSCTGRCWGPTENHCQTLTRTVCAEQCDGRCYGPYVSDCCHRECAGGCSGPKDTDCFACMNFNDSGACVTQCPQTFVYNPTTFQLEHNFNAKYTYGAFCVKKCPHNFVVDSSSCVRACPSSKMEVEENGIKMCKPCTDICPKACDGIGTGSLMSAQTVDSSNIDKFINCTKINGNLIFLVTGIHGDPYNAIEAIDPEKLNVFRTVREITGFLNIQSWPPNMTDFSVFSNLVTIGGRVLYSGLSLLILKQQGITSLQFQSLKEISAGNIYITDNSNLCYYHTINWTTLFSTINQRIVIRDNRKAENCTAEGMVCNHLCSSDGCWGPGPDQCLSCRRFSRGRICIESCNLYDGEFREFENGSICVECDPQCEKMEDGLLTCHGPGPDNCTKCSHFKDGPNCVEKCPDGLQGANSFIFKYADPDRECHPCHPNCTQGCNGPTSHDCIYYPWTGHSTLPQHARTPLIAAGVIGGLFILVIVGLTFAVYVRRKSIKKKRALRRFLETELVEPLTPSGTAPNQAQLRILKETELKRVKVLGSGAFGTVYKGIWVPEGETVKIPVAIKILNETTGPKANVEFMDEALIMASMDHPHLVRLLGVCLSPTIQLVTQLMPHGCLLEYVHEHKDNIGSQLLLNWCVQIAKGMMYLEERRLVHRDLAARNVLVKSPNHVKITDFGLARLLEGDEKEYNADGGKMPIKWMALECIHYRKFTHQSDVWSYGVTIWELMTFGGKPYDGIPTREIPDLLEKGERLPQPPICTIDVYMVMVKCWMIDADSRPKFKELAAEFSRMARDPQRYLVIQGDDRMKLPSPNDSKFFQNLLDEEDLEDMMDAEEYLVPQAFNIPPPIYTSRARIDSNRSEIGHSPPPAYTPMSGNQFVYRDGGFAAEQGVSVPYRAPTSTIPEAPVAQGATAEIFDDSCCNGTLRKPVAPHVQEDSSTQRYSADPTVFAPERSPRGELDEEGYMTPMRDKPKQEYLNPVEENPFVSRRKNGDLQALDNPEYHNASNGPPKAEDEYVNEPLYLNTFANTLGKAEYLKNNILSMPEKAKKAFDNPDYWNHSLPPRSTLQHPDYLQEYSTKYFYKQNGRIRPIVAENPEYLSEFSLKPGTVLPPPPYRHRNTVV
# [9] = molecular target: Receptor tyrosine-protein kinase erbB-4 (Homo sapiens) (UniProt Q15303); details: at 10 µM
# [10] = molecular target: Focal adhesion kinase 1 (Homo sapiens) (UniProt Q05397); details: at 1 µM
# Focal adhesion kinase 1 (Homo sapiens), sequence (Q05397 2-1052 limits assumed): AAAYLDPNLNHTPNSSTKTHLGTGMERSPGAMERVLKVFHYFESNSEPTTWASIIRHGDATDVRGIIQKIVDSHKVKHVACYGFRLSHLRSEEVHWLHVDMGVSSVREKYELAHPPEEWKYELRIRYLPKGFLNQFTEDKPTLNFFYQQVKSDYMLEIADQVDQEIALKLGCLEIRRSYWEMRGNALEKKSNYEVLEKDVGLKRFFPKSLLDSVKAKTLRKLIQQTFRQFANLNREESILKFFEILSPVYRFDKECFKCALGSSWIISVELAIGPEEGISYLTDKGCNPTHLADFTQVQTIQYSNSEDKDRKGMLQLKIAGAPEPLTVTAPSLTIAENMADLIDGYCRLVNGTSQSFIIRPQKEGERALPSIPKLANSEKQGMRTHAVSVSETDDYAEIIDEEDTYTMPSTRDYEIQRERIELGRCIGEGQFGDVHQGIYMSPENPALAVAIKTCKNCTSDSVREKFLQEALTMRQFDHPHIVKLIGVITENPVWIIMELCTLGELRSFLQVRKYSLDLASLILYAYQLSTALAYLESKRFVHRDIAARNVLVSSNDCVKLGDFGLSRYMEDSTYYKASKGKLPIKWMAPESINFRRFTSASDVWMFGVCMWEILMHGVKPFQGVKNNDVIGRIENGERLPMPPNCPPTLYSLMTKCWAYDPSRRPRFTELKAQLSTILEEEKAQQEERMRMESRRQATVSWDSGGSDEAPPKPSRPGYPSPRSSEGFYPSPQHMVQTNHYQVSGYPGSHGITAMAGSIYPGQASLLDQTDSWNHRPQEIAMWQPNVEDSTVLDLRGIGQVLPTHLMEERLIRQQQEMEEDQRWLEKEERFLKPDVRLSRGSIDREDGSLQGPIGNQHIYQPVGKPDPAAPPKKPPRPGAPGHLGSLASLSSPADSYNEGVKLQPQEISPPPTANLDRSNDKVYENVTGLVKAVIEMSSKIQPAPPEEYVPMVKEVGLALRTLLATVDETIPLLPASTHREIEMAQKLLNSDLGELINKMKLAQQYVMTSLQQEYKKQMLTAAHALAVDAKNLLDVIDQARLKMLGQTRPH
smiles,measurement,setting,value
CCC(=O)Nc1ccc2ncnc(Nc3cccc(Br)c3)c2c1,residual activity,[1],97%
same,residual activity,[2],105%
same,residual activity,[3],55%
same,residual activity,[4],111% (inactive)
same,residual activity,[5],120%
same,residual activity,[6],81%
same,residual activity,[7],57%
same,residual activity,[8],59%
same,residual activity,[9],58%
same,residual activity,[10],131%
